Laboratory results published in PubChem BioAssay (NCI).
Compounds without any hit were thinned out: in the full panel of roughly 83,000, 20% have a hit.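 Results are percent growth after 48 hours of single-concentration exposure. 100 means growth as in untreated cells, lower positive values show inhibition; negative values down to -100 show cell death.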 Values without a mark were called inactive. The source made the active and inactive calls. Rule for the calls: active = growth percent below 10; inactive = the rest.

system: T-47D breast; experiment: NCI-60 one-dose screen, 48 h (100 = growth as untreated, 0 = no growth, -100 = all killed); conditions: 10 µM unless noted

| Structure (SMILES) | growth |
| --- | --- |
| Clc1ccc2c(NCCNC34CC5CC(CC(C5)C3)C4)ccnc2c1 | -47.2% (active) |
| Cn1cc(-c2cc(N)n3nc(-c4c[nH]c5ccccc45)cc3n2)c2cc(Br)ccc21 | -82.7% (active) |
| Cc1nn(-c2ccccc2)c2nc(C)n(CC(=O)N/N=C/c3cccc([N+](=O)[O-])c3)c(=O)c12 | 77.6% |
| Cc1ccc(S(=O)(=O)Nc2ccc(-c3ccc4c(c3)NC(=O)/C4=C\c3ccc[nH]3)cc2)cc1 | 18.8% |
| O=C1c2cccc3c(N4CCN(c5ccccc5)CC4)ccc(c23)C(=O)N1c1cccc(-c2nn(-c3ccccc3)cc2-c2nc3ccccc3s2)c1 | 114% |
| COc1ccc(-c2cc(-c3cc(C(C)C)c(O)cc3C)nn2-c2ccc(S(N)(=O)=O)cc2)cc1 | 12.7% |
| Clc1ccc(-c2nc3c4c(-c5ccccc5)c(-c5ccccc5)n(Cc5ccccc5)c4ncn3n2)cc1 | 7.51% (active) |
| Cc1ccc(-c2cc(C(=O)N=Nc3c(O)[nH]c4ccc(F)cc34)c3ccccc3n2)cc1 | 39.9% |
| COc1ccc(/C=C/c2nc3ccccc3n3c(-c4cccc([N+](=O)[O-])c4)nnc23)cc1 | -7.62% (active) |
| O=C(c1ccc(O)cc1)C1[C@H](c2ccc(Cl)cc2)[C@@H](c2ccccc2)NC12C(=O)Nc1ccccc12 (some centres not stated) | 11.7% |
| N#C/C(=C1/C(=O)Nc2ccccc21)c1nnc(NC(=O)c2ccc(-n3c(=O)[nH]c4ccccc4c3=O)cc2)s1 | 6.13% (active) |
| CN(C(=O)CN1C(=O)/C(=C/c2ccco2)SC1=S)C1CCS(=O)(=O)C1 (configuration not stated) | 75.7% |
| COc1c2c(cc3c1C(CCc1ccccc1)N(C)CC3)OCO2 (configuration not stated) | -22.3% (active) |
| COc1cc(C2CC(c3ccc(F)cc3)=Nc3c(N)nc(N)nc3N2)ccc1Oc1nc(Nc2ccc(F)cc2)nc(N(C)C)n1 (configuration not stated) | 65.7% |
| CC(C)C[C@H](NC(=O)CNC(=O)C[C@H]1O[C@@H]2OC3(C)CC[C@H]4[C@H](C)CC[C@@H]([C@H]1C)[C@@]24O3)B(O)O | -30.8% (active) |
| Cc1[nH]nc2ccc3nc(-c4cnn(CCO)c4)c4c(c3c12)CCCC4 | 34.5% |
| CCCN(CCC)S(=O)(=O)c1ccc(C(=O)O)cc1.CCCN(CCC)S(=O)(=O)c1ccc(C(=O)O)cc1.[Cl][Pt+2][Cl].[NH2-].[NH2-] | 26.3% |
| COc1ccc(N=Nc2c(N)nn3c(-c4ccc5c(c4)C=S=C5)ccnc23)cc1 | 3.67% (active) |
| O=C(NNC(=O)c1ccc(OCc2nc3ccc(Cl)cc3[nH]2)cc1)Nc1ccc(Cl)c(Cl)c1 | -1.89% (active) |
| Cc1nc(Nc2ccccn2)sc1C1=NNC(c2ccccc2F)C1 (configuration not stated) | 33.5% |
| COc1ccc(-c2nc3ccccc3n2CC(=O)N=Nc2c(O)[nH]c3ccc(Br)cc23)cc1 | 90.9% |
| CC[C@]12C=CCN3CC[C@@]4(c5ccc(OC)cc5N(C)[C@H]4[C@@](O)(C(=O)OC)[C@@H]1OC(=O)CCC[P+](c1ccc(OC)cc1)(c1ccc(OC)cc1)c1ccc(OC)cc1)[C@@H]32 | -61.4% (active) |
| COc1ccc(-c2cc(C(=O)N=Nc3c(O)[nH]c4ccc(Cl)cc34)c3ccccc3n2)cc1OC | 106% |
| Fc1ccc(Nc2nnc(-c3c[nH]c4ccccc34)o2)cc1 | 47.2% |
| O=C(NN1C(=O)/C(=C/C=C/c2ccc([N+](=O)[O-])o2)SC1=S)c1ccc(O)cc1 | -53.4% (active) |
| Cc1cccc(-c2ccccc2Oc2ccc3nnc(Cl)n3n2)c1 | 111% |
| C[C@H](NC(=O)c1ccc2c(-c3ccc(C(F)(F)F)cc3)cccc2c1)c1ccccn1 | 18% |
| Cc1ccc(C(=O)Nc2cc(-c3ccccc3)cc(C(F)(F)F)c2)cc1C#Cc1cnc2cccnn12 | 42.3% |
| O=[N+]([O-])c1cccc(-c2nnc3c(/C=C/c4ccc(F)cc4)nc4ccccc4n23)c1 | 74.3% |
| O=C1Nc2cc(-c3ccc(NS(=O)(=O)c4ccc(C(F)(F)F)cc4)cc3)ccc2/C1=C/c1ccc[nH]1 | 18.1% |

system: BT-549 breast; experiment: as above; conditions: 10 µM unless noted

| Structure (SMILES) | growth |
| --- | --- |
| CC1=C(C(=O)Nc2ccccc2)C(c2cccc3ccccc23)n2c(nc3ccccc32)N1 (configuration not stated) | -2.15% (active) |
| COc1ccc(NC(=O)CSc2nnc(-c3ccc(-c4nc5ccccc5[nH]4)cc3)o2)cc1 | 27.3% |
| COc1cc2cc(C(=O)N3C[C@@H](CCl)c4c3cc(OC(=O)N(C)CCSSCCN3CCOCC3)c3ccccc43)[nH]c2c(OC)c1OC | -58.5% (active) |
| CC(=O)C[n+]1cccc2c3ccccc3ccc21 | 107% |
| CC[C@]12C=CCN3CC[C@]4(C(=C(C(=O)OC)C1)Nc1cc(OC)c([C@@H]5[C@H]6O[C@H]6[C@@]6(CC)CC(C(=O)OC)=C7Nc8cc(O)ccc8[C@@]78CCN5[C@@H]68)cc14)[C@@H]32 | -29% (active) |
| Cc1ccccc1Nc1nnc(-c2c[nH]c3ccccc23)o1 | 17.7% |
| COc1cncc(-c2ccc3ncnc(N4CCc5ccc(Cl)cc54)c3c2)c1 | -72.1% (active) |
| Clc1ccc2c(NCCNC34CC5CC(CC(C5)C3)C4)ccnc2c1 | -86.5% (active) |
| Cn1cc(-c2cc(N)n3nc(-c4c[nH]c5ccccc45)cc3n2)c2cc(Br)ccc21 | -58% (active) |
| Cc1nn(-c2ccccc2)c2nc(C)n(CC(=O)N/N=C/c3cccc([N+](=O)[O-])c3)c(=O)c12 | 82.8% |
| Cc1ccc(S(=O)(=O)Nc2ccc(-c3ccc4c(c3)NC(=O)/C4=C\c3ccc[nH]3)cc2)cc1 | 63.7% |
| O=C1c2cccc3c(N4CCN(c5ccccc5)CC4)ccc(c23)C(=O)N1c1cccc(-c2nn(-c3ccccc3)cc2-c2nc3ccccc3s2)c1 | 126% |
| COc1ccc(-c2cc(-c3cc(C(C)C)c(O)cc3C)nn2-c2ccc(S(N)(=O)=O)cc2)cc1 | -3.73% (active) |
| Clc1ccc(-c2nc3c4c(-c5ccccc5)c(-c5ccccc5)n(Cc5ccccc5)c4ncn3n2)cc1 | -28.4% (active) |
| Cc1ccc(-c2cc(C(=O)N=Nc3c(O)[nH]c4ccc(F)cc34)c3ccccc3n2)cc1 | 39.1% |
| COc1ccc(/C=C/c2nc3ccccc3n3c(-c4cccc([N+](=O)[O-])c4)nnc23)cc1 | -87.5% (active) |
| O=C(c1ccc(O)cc1)C1[C@H](c2ccc(Cl)cc2)[C@@H](c2ccccc2)NC12C(=O)Nc1ccccc12 (some centres not stated) | -50.7% (active) |
| N#C/C(=C1/C(=O)Nc2ccccc21)c1nnc(NC(=O)c2ccc(-n3c(=O)[nH]c4ccccc4c3=O)cc2)s1 | 12.1% |
| CN(C(=O)CN1C(=O)/C(=C/c2ccco2)SC1=S)C1CCS(=O)(=O)C1 (configuration not stated) | 91.3% |

| Structure (SMILES) | growth |
| --- | --- |
| COc1c2c(cc3c1C(CCc1ccccc1)N(C)CC3)OCO2 (configuration not stated) | -28.8% (active) |
| COc1cc(C2CC(c3ccc(F)cc3)=Nc3c(N)nc(N)nc3N2)ccc1Oc1nc(Nc2ccc(F)cc2)nc(N(C)C)n1 (configuration not stated) | 51.3% |
| CC(C)C[C@H](NC(=O)CNC(=O)C[C@H]1O[C@@H]2OC3(C)CC[C@H]4[C@H](C)CC[C@@H]([C@H]1C)[C@@]24O3)B(O)O | -87% (active) |
| Cc1[nH]nc2ccc3nc(-c4cnn(CCO)c4)c4c(c3c12)CCCC4 | 46.3% |
| CCCN(CCC)S(=O)(=O)c1ccc(C(=O)O)cc1.CCCN(CCC)S(=O)(=O)c1ccc(C(=O)O)cc1.[Cl][Pt+2][Cl].[NH2-].[NH2-] | -78.8% (active) |
| COc1ccc(N=Nc2c(N)nn3c(-c4ccc5c(c4)C=S=C5)ccnc23)cc1 | 19.9% |
| O=C(NNC(=O)c1ccc(OCc2nc3ccc(Cl)cc3[nH]2)cc1)Nc1ccc(Cl)c(Cl)c1 | 119% |
| Cc1nc(Nc2ccccn2)sc1C1=NNC(c2ccccc2F)C1 (configuration not stated) | 36.1% |
| COc1ccc(-c2nc3ccccc3n2CC(=O)N=Nc2c(O)[nH]c3ccc(Br)cc23)cc1 | 53.3% |
| CC[C@]12C=CCN3CC[C@@]4(c5ccc(OC)cc5N(C)[C@H]4[C@@](O)(C(=O)OC)[C@@H]1OC(=O)CCC[P+](c1ccc(OC)cc1)(c1ccc(OC)cc1)c1ccc(OC)cc1)[C@@H]32 | -96.6% (active) |
| COc1ccc(-c2cc(C(=O)N=Nc3c(O)[nH]c4ccc(Cl)cc34)c3ccccc3n2)cc1OC | 113% |
| Fc1ccc(Nc2nnc(-c3c[nH]c4ccccc34)o2)cc1 | 67.3% |
| O=C(NN1C(=O)/C(=C/C=C/c2ccc([N+](=O)[O-])o2)SC1=S)c1ccc(O)cc1 | -94% (active) |
| Cc1cccc(-c2ccccc2Oc2ccc3nnc(Cl)n3n2)c1 | 99.8% |
| C[C@H](NC(=O)c1ccc2c(-c3ccc(C(F)(F)F)cc3)cccc2c1)c1ccccn1 | 54.3% |
| Cc1ccc(C(=O)Nc2cc(-c3ccccc3)cc(C(F)(F)F)c2)cc1C#Cc1cnc2cccnn12 | 139% |
| O=[N+]([O-])c1cccc(-c2nnc3c(/C=C/c4ccc(F)cc4)nc4ccccc4n23)c1 | 87.5% |
| O=C1Nc2cc(-c3ccc(NS(=O)(=O)c4ccc(C(F)(F)F)cc4)cc3)ccc2/C1=C/c1ccc[nH]1 | -8.7% (active) |
